The list is not random: actives were taken first. Their share in the collection is about 1%.
TSHR antagonist: antagonists of human thyroid stimulating hormone receptor. TSHR-expressing cells, TSH-stimulated cAMP HTRF, 2 h; hits give low values. activity change, negative = inhibition, % at 11.5 µM. 330,000 compounds, 0.2% hits;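 active means activity change below a set negative limit, meaning inhibition stronger than a set level, cut at about -70% in these data; inconclusive means activity change between two set negative limits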; further: on the % scale 0 is the no-effect control and ±100 the full control effect
Target sequence (P16473 whole entry, looked up): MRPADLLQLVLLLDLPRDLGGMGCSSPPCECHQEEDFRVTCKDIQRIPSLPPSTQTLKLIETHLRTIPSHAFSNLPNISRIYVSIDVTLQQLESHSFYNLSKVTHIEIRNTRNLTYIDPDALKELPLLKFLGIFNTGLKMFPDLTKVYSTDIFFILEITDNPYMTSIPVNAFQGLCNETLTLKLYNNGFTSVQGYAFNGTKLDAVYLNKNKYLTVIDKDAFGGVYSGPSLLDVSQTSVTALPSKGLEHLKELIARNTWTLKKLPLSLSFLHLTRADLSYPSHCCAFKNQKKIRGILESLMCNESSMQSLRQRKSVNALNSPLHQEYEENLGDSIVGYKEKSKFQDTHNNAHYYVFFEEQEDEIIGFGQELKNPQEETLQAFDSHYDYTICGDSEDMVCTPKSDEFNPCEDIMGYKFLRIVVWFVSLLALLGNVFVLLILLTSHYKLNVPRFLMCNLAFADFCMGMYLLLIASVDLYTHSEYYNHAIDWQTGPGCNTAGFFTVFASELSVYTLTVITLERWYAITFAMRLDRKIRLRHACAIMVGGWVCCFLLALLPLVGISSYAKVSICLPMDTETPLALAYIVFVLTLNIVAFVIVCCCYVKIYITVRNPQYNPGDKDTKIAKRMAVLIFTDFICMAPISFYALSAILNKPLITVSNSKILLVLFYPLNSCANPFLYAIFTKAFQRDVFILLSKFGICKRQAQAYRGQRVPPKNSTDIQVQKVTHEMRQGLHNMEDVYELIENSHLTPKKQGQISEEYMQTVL
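TSHR-expressing cells were treated with compounds, then stimulated with TSH at EC80 (4nM final) for 2 hours at 37 deg C. Cellular cAMP was measured by HTRF competition between lysate cAMP and cAMP-d2 for a cryptate-labelled anti-cAMP antibody.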
RXFP1 ag: agonists of human relaxin receptor RXFP1. Q9HBX9. HEK293T-RXFP1 cAMP TR-FRET, 30 min; response scale: percent of porcine relaxin response, buffer zero. Potency, µM (series often up to 57.5 µM), without a hit: at the top dose activation, hits mostly activators. 370,000 compounds, 0.3% hits. AID 2676; active means well fitted activation curve with a large enough effect; inconclusive means small, poorly fitted or top-dose-only effect; further: potency means the concentration at half of the fitted maximal effect; on the % scale 0 is the no-effect control and ±100 the full control effect; nearly all actives have a fitted effect of over 60% in size
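Agonist response is measured as cAMP accumulation in an RXFP1-transfected HEK293T line under PDE4 inhibition. Values are scaled between buffer-only and 29 nM porcine relaxin, and EC50s come from standard Hill equation fits.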
gsp antagonist: gsp mutant antagonism; 340,000 compounds, 0.4% hits; gsp-mutant cells, cAMP HTRF, 30 min; Potency, µM (top dose mostly 76.9 µM), inactives show top-dose activity change, negative = inhibition, most hits filed as inhibitors; calls by dose curve; cell line not stated here;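 further: intracellular cAMP measured with PDE inhibitor Ro 20-1724 present during compound exposure; potency means the concentration at half of the fitted maximal effect; on the % scale 0 is the no-effect control and ±100 the full control effect; nearly all actives have a fitted effect of over 65% in size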
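G418-selected cells were plated in DMEM/10% FBS for 16-24 h at 37C, then treated with compounds plus the PDE inhibitor […] (300 uM solution added) for 30 min at 37C. Intracellular cAMP was measured by HTRF after 30 min lysis at room temperature.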
gsp ag: agonists of gsp mutant (McCune-Albright syndrome); gsp mutant cells, cAMP HTRF, 30 min; Potency, µM (highest dose often 76.9 µM), inactives show at the top dose activation (cAMP increase), actives largely listed as activators; 340,000 compounds, 0.13% hits; AID 624287; active means well fitted activation curve with a large enough effect; inconclusive means small, poorly fitted or top-dose-only effect, or another doubt; inactive means no such curve, though single readings can be large or run the other way; cell line not stated here;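 further: phosphodiesterase inhibitor Ro 20-1724 added with compounds to block cAMP breakdown; potency means the concentration at half of the fitted maximal effect; nearly all actives have a fitted effect of over 60% in size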
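Cells stably selected in G418 were plated at 2000/well, grown 16-24 hr, then given compounds in DMSO with the PDE inhibitor […] (300 uM solution added) for 30 min at 37C; cAMP was read by HTRF.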
RXFP1 antagonist: blocks the human relaxin receptor RXFP1; Q9HBX9; 350,000 compounds, 0.59% hits; AID 1259400; HEK293-RXFP1, relaxin-stimulated cAMP HTRF, 30 min; hits give low values; activity change, negative = inhibition, % at 57.5 µM;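 active means activity change of -60% or lower, but not beyond a set lower limit; inconclusive means change between -60% and -40%, or beyond the set limit; inactive means change above -40%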; further: on the % scale 0 is the no-effect control and ±100 the full control effect
Active calls of the source: *; ! = not active in a repeat; [ ] = dose if it differs, or a comment.

Results for CCOCCCn1c(=S)[nH]c2cc(C(=O)NCC(OC)OC)ccc2c1=O ?
TSHR antagonist: -12; RXFP1 ag: -3%; gsp antagonist: -5%; gsp ag: 5%; RXFP1 antagonist: -66*

Results for CC(C)S(=O)(=O)c1csc(C(=O)Nc2ccc(F)cc2)c1N ?
TSHR antagonist: -10; RXFP1 ag: 3%; gsp antagonist: active; gsp ag: -6%[15.4 µM]; RXFP1 antagonist: -6

Results for Cc1nc(SCc2nc3ccccc3[nH]2)c2oc3ccccc3c2n1 ?
TSHR antagonist: 5; RXFP1 ag: 8%; gsp antagonist: 6%; gsp ag: -1%; RXFP1 antagonist: -10

What do the screens show for `CCOC(=O)c1c(NC(=S)Nc2ccc(Cl)cc2)sc(C)c1C`?
TSHR antagonist: 7; RXFP1 ag: 2%; gsp antagonist: -10%; gsp ag: -7%; RXFP1 antagonist: -1

How did Cc1ccc(Cl)cc1N1CCN(C(=O)C(C)n2ncn3cccc3c2=O)CC1 (stereo not drawn) do in these assays?
TSHR antagonist: -19; RXFP1 ag: 28µM*!; gsp antagonist: -16%; gsp ag: -1%; RXFP1 antagonist: -1

What do the screens show for `COC(CNC(=O)c1cn(C)c2ccc(S(=O)(=O)N3CCOCC3)cc2c1=O)OC`?
TSHR antagonist: -118*; RXFP1 ag: 9%; gsp antagonist: 3%; gsp ag: inconclusive; RXFP1 antagonist: -8

What do the screens show for `Cc1nc(SCC(=O)c2cccs2)c2oc3ccccc3c2n1`?
TSHR antagonist: -16; RXFP1 ag: 4%; gsp antagonist: 13%; gsp ag: inconclusive; RXFP1 antagonist: 8

What do the screens show for `O=C(Nc1ccc(Cl)cc1)Nc1ccc(Cl)c(Cl)c1`?
TSHR antagonist: -74*; RXFP1 ag: -1%; gsp antagonist: -13%; RXFP1 antagonist: -16

How did O=C(CSc1oc(-c2cccs2)nc1S(=O)(=O)c1ccccc1)Nc1ccc(F)cc1 do in these assays?
RXFP1 ag: 1%; RXFP1 antagonist: -30

Results for O=C(Nc1ccccc1N1CCOCC1)c1ccccc1NS(=O)(=O)c1ccc(F)c(F)c1 ?
TSHR antagonist: -23; RXFP1 ag: 2%; gsp antagonist: 3.5µM*; gsp ag: -32%; RXFP1 antagonist: 2

Results for COCCNC(=O)c1cn(C)c2ccc(S(=O)(=O)N3CCCC3)cc2c1=O ?
TSHR antagonist: 6; RXFP1 ag: 5%; gsp antagonist: 50µM*; gsp ag: 4%; RXFP1 antagonist: -4

How did CC(=O)c1sc(C(C)(C)C)cc1NC(=O)CCC(=O)O do in these assays?
TSHR antagonist: -3; RXFP1 ag: inconclusive; gsp antagonist: 14%; gsp ag: 8.9µM*; RXFP1 antagonist: 23

What do the screens show for `O=C(c1ccc(CS(=O)Cc2ccc(Cl)cc2)o1)N1CCN(c2cccc(Cl)c2)CC1` (stereo not drawn)?
TSHR antagonist: -14; RXFP1 ag: 4%; gsp antagonist: 32µM*; gsp ag: 36%; RXFP1 antagonist: -20

How did COc1ccccc1N1CCN(C(=O)C2CCN(S(=O)(=O)Cc3ccccc3)CC2)CC1 do in these assays?
RXFP1 ag: 19%; RXFP1 antagonist: -6

How did Cc1ccc(CS(=O)(=O)c2ncc(Cl)c(C(=O)Nc3nnc(C(C)C)s3)n2)cc1 do in these assays?
TSHR antagonist: inconclusive; RXFP1 ag: 0%; gsp antagonist: 18µM*; gsp ag: -10%[15.4 µM]; RXFP1 antagonist: -93*

Results for CCN1CCc2c(sc(NC(=O)c3ccc4ccccc4c3)c2C(N)=O)C1 ?
TSHR antagonist: 12; RXFP1 ag: 4%

What do the screens show for `CCn1c(=O)c2cc(C(=O)NCc3cc(OC)ccc3OC)sc2c2ccccc21`?
RXFP1 ag: 5%

How did Cc1ccc(C)c(CS(=O)(=O)c2cn(CC(=O)N(C(C)C)C(C)C)c3ccccc23)c1 do in these assays?
RXFP1 ag: 0%; RXFP1 antagonist: -22

How did CCOCCCN(C)C1CCN(C(=O)c2oc3ccccc3c2NC(=O)c2cccc([N+](=O)[O-])c2)CC1 do in these assays?
TSHR antagonist: 10; RXFP1 ag: 0%; gsp antagonist: -2%; gsp ag: -1%; RXFP1 antagonist: -66*

What do the screens show for `Cc1csc2ncc(C(=O)NCc3ccccc3Cl)c(=O)n12`?
TSHR antagonist: -12; RXFP1 ag: 6%; gsp antagonist: 3%; gsp ag: inconclusive

How did O=C(c1ccccc1F)N1CCN(Cc2ccc3c(c2)OCO3)CC1 do in these assays?
TSHR antagonist: -24; RXFP1 ag: -4%; gsp antagonist: 6%; gsp ag: 8%[15.4 µM]; RXFP1 antagonist: 4

How did C/C(=N\NC(=O)c1nnn(-c2nonc2N)c1-c1ccc(Cl)c(Cl)c1)c1ccncc1 do in these assays?
TSHR antagonist: -87*; RXFP1 ag: -1%; gsp antagonist: inconclusive; gsp ag: 50%; RXFP1 antagonist: -17

How did O=C(Nc1nc(-c2nc3ccccc3s2)cs1)C1COc2ccccc2O1 (stereo not drawn) do in these assays?
TSHR antagonist: -14; RXFP1 ag: 21%; gsp antagonist: -22%; gsp ag: 11µM*

How did Cc1ccc(SC(CC(=O)c2ccc(F)cc2)C(=O)O)cc1 (stereo not drawn) do in these assays?
TSHR antagonist: -35; RXFP1 ag: 5%; gsp antagonist: -16%; gsp ag: -8%[15.4 µM]; RXFP1 antagonist: -8

What do the screens show for `Cc1ccc(-c2nn(-c3ccccc3)cc2/C=C2\SC(=S)N(CC(=O)O)C2=O)cc1`?
TSHR antagonist: -14; RXFP1 ag: 0%; gsp antagonist: inconclusive; gsp ag: -33%; RXFP1 antagonist: 8

How did CCOC(=O)c1cccc(NC(=O)CCc2nnc3ccc(N4CCCCC4)nn23)c1 do in these assays?
TSHR antagonist: -10; RXFP1 ag: 9%; gsp antagonist: -10%; gsp ag: 35µM*; RXFP1 antagonist: 24

Results for O=[N+]([O-])c1ccc2nc(-c3ccc(Cl)cc3)[nH]c2c1 ?
TSHR antagonist: 20; RXFP1 ag: 0%; gsp antagonist: 35µM*; gsp ag: -5%; RXFP1 antagonist: -30

What do the screens show for `CCCCN(CCCC)C(C(N)=O)c1ccc(OC)cc1` (stereo not drawn)?
RXFP1 antagonist: -13

What do the screens show for `O=C(C=Cc1cccc(Cl)c1)c1ccccc1`?
gsp antagonist: 1%; gsp ag: inconclusive; RXFP1 antagonist: -62*

Results for CCOC(=O)C1=C(C)NC(C)=C(C(=O)OCC)C1c1c(F)c(F)c(F)c(F)c1F ?
TSHR antagonist: -16

What do the screens show for `CCOc1ccc(Nc2nc3c(S(=O)(=O)c4ccc(CC)cc4)nnn3c3ccc(Cl)cc23)cc1`?
RXFP1 ag: 10%; RXFP1 antagonist: -8

What do the screens show for `CCOC(=O)C1=C(CS(=O)(=O)c2ccc(C)cc2)NC(=O)NC1c1ccc(C(C)C)cc1` (stereo not drawn)?
RXFP1 ag: 4%

Results for CCc1ccc(NC(=O)CCc2c(C)nc3nc(-c4cc(OC)cc(OC)c4)nn3c2C)cc1 ?
RXFP1 ag: -1%

High-throughput results (PubChem)
